About 79,000 compounds went through this panel and 15% of them were active in at least one assay; those are over-represented in the sample as a whole. Calls of active or inactive are those of the source. No stated cut-off is given here; in the data, active means growth inhibition above about 70%; inactive means the rest.
How the values were obtained:
[1] = NCI Yeast Anticancer Drug Screen. Data for the rad52 strain (AID 147);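 further: 0% = growth of vehicle-treated control cultures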; conditions: S. cerevisiae rad52 mutant growth inhibition, hits give high values
Summary of the method: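 Genetically altered yeast (DNA damage repair defect) treated with compound; inhibition calculated relative to vehicle.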

[2] = NCI Yeast Anticancer Drug Screen. Data for the rad50EPP+ strain (AID 151);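 further: 0% = growth of vehicle-treated control cultures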; conditions: S. cerevisiae rad50 mutant strain, hits give high values
Summary of the method: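 Strain rad50EPP+; compound exposure; % growth inhibition vs vehicle.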

[3] = NCI Yeast Anticancer Drug Screen. Data for the mgt1 strain (AID 153); conditions: S. cerevisiae mgt1 mutant growth inhibition, hits give high values
Summary of the method: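 Read-out: yeast growth inhibition vs vehicle control. Strain mgt1, drawn from a panel altered in DNA damage repair or cell cycle control.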

[4] = NCI Yeast Anticancer Drug Screen. Data for the rad50 strain (AID 155);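 further: 0% = growth of vehicle-only cultures of the same strain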; conditions: S. cerevisiae rad50 strain growth inhibition, hits give high values
Summary of the method: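 Readout: growth inhibition relative to vehicle-treated cultures. Compound exposure was carried out in a genetically defined yeast strain deficient in DNA damage repair.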

[5] = NCI Yeast Anticancer Drug Screen. Data for the mec2-1 strain (AID 157); conditions: S. cerevisiae mec2-1 strain, hits give high values
Summary of the method: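 Cells of the genetically defined mec2-1 yeast strain are incubated with test compound. Inhibition of growth is calculated against vehicle-treated controls.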

[6] = NCI Yeast Anticancer Drug Screen. Data for the rad14 strain (AID 159);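 further: 0% = growth of vehicle-treated control cultures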; conditions: S. cerevisiae rad14 strain growth inhibition, hits give high values
Summary of the method: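 Growth inhibition vs vehicle controls; genetically altered yeast strain (DNA damage repair defect) treated with test compounds.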

[7] = NCI Yeast Anticancer Drug Screen. Data for the sgs1 mgt1 strain (AID 161);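 further: 0% = growth of cultures given vehicle only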; conditions: S. cerevisiae sgs1 mgt1 strain, hits give high values
Summary of the method: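 Inhibition of yeast growth, normalised to vehicle-treated controls, is reported for a strain bearing genetic alterations in DNA damage repair.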

[8] = NCI Yeast Anticancer Drug Screen. Data for the CLN2oe strain (AID 163);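 further: 0% = growth of vehicle-only control cultures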; conditions: S. cerevisiae CLN2oe strain, hits give high values
Summary of the method: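 Strain altered in cell-cycle control, incubated with compound; growth compared to solvent-treated controls.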

[9] = NCI Yeast Anticancer Drug Screen. Data for the cln2 rad14 strain (AID 165);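 further: 0% = growth equal to vehicle treated cultures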; conditions: S. cerevisiae cln2 rad14 strain, hits give high values
Summary of the method: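 The screen exposed genetically defined yeast (cln2 rad14) to test compounds and scored growth inhibition relative to vehicle-treated controls.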

[10] = NCI Yeast Anticancer Drug Screen. Data for the wt2 strain (AID 169);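 further: 0% = growth of vehicle-treated yeast cultures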; conditions: S. cerevisiae wt2 strain growth inhibition, hits give high values
Summary of the method: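 Steps: yeast strain treated with compound; growth recorded; inhibition calculated relative to cultures given vehicle alone.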

[11] = NCI Yeast Anticancer Drug Screen. Data for the mlh1 strain (AID 171);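 further: 0% = growth of vehicle-treated control cultures of the same strain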; conditions: S. cerevisiae mlh1 strain growth inhibition, hits give high values
Summary of the method: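 Yeast screen: mutant strain plus compound, growth scored against vehicle control wells.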

[12] = NCI Yeast Anticancer Drug Screen. Data for the sgs1 strain (AID 173);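 further: 0% = growth of vehicle-only control cultures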; conditions: S. cerevisiae sgs1 mutant, hits give high values
Summary of the method: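 Inhibition of yeast growth served as the measure. The mutant strain was treated with each compound, and growth was normalised to cultures receiving vehicle alone.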

[13] = NCI Yeast Anticancer Drug Screen. Data for the mlh1 rad18 strain (AID 175); conditions: S. cerevisiae mlh1 rad18 strain growth inhibition, hits give high values
Summary of the method: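 Compound-treated yeast growth, normalised to vehicle controls. Strain bears defined DNA repair mutations.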

[14] = NCI Yeast Anticancer Drug Screen. Data for the rad18 strain (AID 177); conditions: S. cerevisiae rad18 mutant growth inhibition, hits give high values
Summary of the method: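 Inhibition values reflect reduced yeast growth compared with vehicle-treated controls, using a strain engineered with a DNA damage repair defect.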

[15] = NCI Yeast Anticancer Drug Screen. Data for the wt1 strain (AID 149);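 further: 0% = growth of vehicle-treated wt1 cultures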; conditions: S. cerevisiae wt1 strain (SPY 50644) growth inhibition, hits give high values
Summary of the method: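 Growth inhibition read against vehicle controls after compound exposure of the wt1 yeast strain.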

[16] = NCI Yeast Anticancer Drug Screen. Data for the bub3 strain (AID 167); conditions: S. cerevisiae bub3 mutant strain, hits give high values
Summary of the method: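 Readout: yeast growth inhibition, expressed relative to vehicle-only wells. The test organism is a mutant strain from a panel with lesions in DNA repair or checkpoint genes.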

[17] = at 5.0 µM (retest, dose inferred, filed as 0.5)
[18] = at 50.0 µM (retest, dose inferred, filed as 5.0)

Measured: growth inhibition

O=C1c2cccc3cc([N+](=O)[O-])cc(c23)C(=O)N1CCN1CCCC1
active: [1]; at 33.0 µM 90% | [1]; at 100.0 µM 94% | [2]; at 33.0 µM 73% | [2]; at 100.0 µM 83% | [4]; at 33.0 µM 88% | [4]; [18] 95% | [4]; at 100.0 µM 91% | [14]; at 100.0 µM 73%
inactive: [1]; at 1.2 µM 33% | [1]; at 3.7 µM 61% | [1]; at 11.0 µM 63% | [2]; at 1.2 µM 13% | [2]; at 3.7 µM 23% | [2]; at 11.0 µM 39% | [3]; at 1.2 µM -6% | [3]; at 3.7 µM 10% | [3]; at 11.0 µM 8% | [3]; at 33.0 µM 7% | [3]; at 100.0 µM 44% | [4]; at 1.2 µM 16% | [4]; at 3.7 µM 48% | [4]; [17] 11% | [4]; at 11.0 µM 62% | [4]; at 50.0 µM 66.7% | [5]; at 1.2 µM 5% | [5]; at 3.7 µM 5% | [5]; [17] 11% | [5]; at 11.0 µM -3% | [5]; at 33.0 µM -4% | [5]; [18] 30% | [5]; at 50.0 µM 28.1% | [5]; at 100.0 µM 38% | [6]; at 1.2 µM 12% | [6]; at 3.7 µM 11% | [6]; at 11.0 µM 14% | [6]; at 33.0 µM 5% | [6]; at 100.0 µM 28% | [7]; [17] 8% | [7]; [18] 12% | [7]; at 50.0 µM -14.2% | [8]; at 1.2 µM 7% | [8]; at 3.7 µM 25% | [8]; at 11.0 µM 25% | [8]; at 33.0 µM 39% | [8]; at 100.0 µM 61% | [9]; [17] 9% | [9]; [18] 36% | [9]; at 50.0 µM -15.8% | [10]; at 1.2 µM -11% | [10]; at 3.7 µM 0% | [10]; at 11.0 µM 12% | [10]; at 33.0 µM 7% | [10]; at 100.0 µM 19% | [11]; at 1.2 µM 0% | [11]; at 3.7 µM 20% | [11]; at 11.0 µM -4% | [11]; at 33.0 µM 18% | [11]; at 100.0 µM 39% | [12]; at 1.2 µM 0% | [12]; at 3.7 µM 0% | [12]; at 11.0 µM 2% | [12]; at 33.0 µM 19% | [12]; at 100.0 µM 50% | [13]; [17] 3% | [13]; [18] 18% | [13]; at 50.0 µM -41.9% | [14]; at 1.2 µM 24% | [14]; at 3.7 µM 23% | [14]; at 11.0 µM 33% | [14]; at 33.0 µM 15%

CCOP1(=O)C=C(Sc2ccc([N+](=O)[O-])cc2[N+](=O)[O-])C(C)(C)O1 (stereo not given)
inactive: [1]; at 1.2 µM 2% | [1]; at 3.7 µM 6% | [1]; at 11.0 µM 16% | [1]; at 33.0 µM 39% | [15]; at 1.2 µM 2% | [15]; at 3.7 µM 2% | [15]; at 11.0 µM 6% | [15]; at 33.0 µM 4% | [15]; at 100.0 µM 31% | [2]; at 1.2 µM -4% | [2]; at 3.7 µM -3% | [2]; at 11.0 µM -2% | [2]; at 33.0 µM 13% | [2]; at 100.0 µM 53% | [4]; at 1.2 µM 2% | [4]; at 3.7 µM 9% | [4]; [17] 28% | [4]; at 11.0 µM 16% | [4]; at 33.0 µM 37% | [4]; [18] 40% | [4]; at 50.0 µM 51.4% | [6]; at 1.2 µM 1% | [6]; at 3.7 µM 3% | [6]; at 11.0 µM 9% | [6]; at 33.0 µM 20% | [6]; at 100.0 µM 43% | [7]; [17] 23% | [7]; [18] 38% | [7]; at 50.0 µM 33% | [8]; at 1.2 µM 3% | [8]; at 3.7 µM 0% | [8]; at 11.0 µM 1% | [8]; at 33.0 µM 11% | [8]; at 100.0 µM 37% | [9]; [17] 7% | [9]; [18] 44% | [9]; at 50.0 µM 26.1% | [16]; at 1.2 µM 5% | [16]; at 3.7 µM 7% | [16]; [17] 11% | [16]; at 11.0 µM 16% | [16]; at 33.0 µM 40% | [16]; [18] 31% | [16]; at 50.0 µM 1.9% | [10]; at 1.2 µM 4% | [10]; at 3.7 µM 8% | [10]; at 11.0 µM 12% | [10]; at 33.0 µM 25% | [11]; at 1.2 µM 3% | [11]; at 3.7 µM 7% | [11]; at 11.0 µM 14% | [11]; at 33.0 µM 31% | [12]; at 1.2 µM 3% | [12]; at 3.7 µM 6% | [12]; at 11.0 µM 13% | [12]; at 33.0 µM 37% | [13]; [17] 25% | [13]; [18] 60% | [13]; at 50.0 µM 42.2% | [14]; at 1.2 µM 0% | [14]; at 3.7 µM 9% | [14]; at 11.0 µM 28% | [14]; at 33.0 µM 66%
active: [1]; at 100.0 µM 84% | [4]; at 100.0 µM 83% | [16]; at 100.0 µM 92% | [10]; at 100.0 µM 72% | [11]; at 100.0 µM 83% | [12]; at 100.0 µM 84% | [14]; at 100.0 µM 92%

O=[N+]([O-])c1c(/C=N/Nc2ccccc2)oc(-c2ccc3c(c2)OCO3)c1-c1ccc2c(c1)OCO2
active: [1]; at 100.0 µM 88% | [4]; [17] 88% | [4]; [18] 88% | [4]; at 50.0 µM 80.3% | [4]; at 100.0 µM 86% | [5]; at 50.0 µM 88.2%
inactive: [1]; at 1.2 µM 0% | [1]; at 3.7 µM 6% | [1]; at 11.0 µM 20% | [1]; at 33.0 µM 67% | [15]; at 1.2 µM -1% | [15]; at 3.7 µM 0% | [15]; at 11.0 µM -1% | [15]; at 33.0 µM 19% | [15]; at 100.0 µM 62% | [2]; at 1.2 µM -4% | [2]; at 3.7 µM 1% | [2]; at 11.0 µM 11% | [2]; at 33.0 µM 31% | [2]; at 100.0 µM 46% | [4]; at 1.2 µM -1% | [4]; at 3.7 µM 2% | [4]; at 11.0 µM 7% | [4]; at 33.0 µM 56% | [5]; at 1.2 µM 0% | [5]; at 3.7 µM 0% | [5]; [17] 8% | [5]; at 11.0 µM 8% | [5]; at 33.0 µM 37% | [5]; [18] 8%

Reference: PubChem BioAssay (NCI)
